Bioassay records from PubChem BioAssay.
Rows were chosen to be rich in hits. Some 2.2% of all compounds tested hit in one or more screens of this group.
uPA generation – blocks generation of uPA at the cell surface; cell surface uPA generation assay, qHTS; Potency, µM (titrated, usually from 38.3 µM), inactives show at the top dose activity change, negative = inhibition, most hits filed as inhibitors; actives 0.31% (n = 330,000); AID 540303; active = well fitted inhibition curve with a large enough effect; inconclusive = small, poorly fitted or top-dose-only effect; inactive = no such curve, though single readings can be large or run the other way; tested in mouse RAW 264.7 cells; note: potency is the fitted concentration of half-maximal effect; % is set by controls: 0 for no effect and ±100 for the full control effect; nearly all actives have a fitted effect of over 55% in size
GLP1R cytotox – cytotoxicity counter-screen for GLP-1 receptor inverse agonists. HEK293 cAMP-luciferase reporter cells, luminescence, 24 h. Potency, µM (titrated, usually from 38.3 µM), without a hit: at the highest dose activity change, negative = inhibition, hits mostly inhibitors. actives 0.13% (n = 410,000);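 note: loss of luciferase light is scored as toxicity; potency is the fitted concentration of half-maximal effect; % is set by controls: 0 for no effect and ±100 for the full control effect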
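To flag toxic compounds, the library was rerun on cells for 24 hr at 37 deg C and 5% CO2. Viability-linked luminescence was captured 12 min after adding luciferase detection reagent.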
GLP-1R agonist – activates the human GLP-1 receptor | P43220 | HEK293 GLP-1R CRE-luciferase, luminescence, 4-6 h; cells express a hypersensitive GLP-1R form | Potency, µM (top dose mostly 45.6 µM), for inactives: at the highest dose activation, usual class: activators | actives 0.007% (n = 380,000) | AID 624172; note: potency is the fitted concentration of half-maximal effect; % of control where 0% means no effect
Target sequence (P43220 whole entry, looked up): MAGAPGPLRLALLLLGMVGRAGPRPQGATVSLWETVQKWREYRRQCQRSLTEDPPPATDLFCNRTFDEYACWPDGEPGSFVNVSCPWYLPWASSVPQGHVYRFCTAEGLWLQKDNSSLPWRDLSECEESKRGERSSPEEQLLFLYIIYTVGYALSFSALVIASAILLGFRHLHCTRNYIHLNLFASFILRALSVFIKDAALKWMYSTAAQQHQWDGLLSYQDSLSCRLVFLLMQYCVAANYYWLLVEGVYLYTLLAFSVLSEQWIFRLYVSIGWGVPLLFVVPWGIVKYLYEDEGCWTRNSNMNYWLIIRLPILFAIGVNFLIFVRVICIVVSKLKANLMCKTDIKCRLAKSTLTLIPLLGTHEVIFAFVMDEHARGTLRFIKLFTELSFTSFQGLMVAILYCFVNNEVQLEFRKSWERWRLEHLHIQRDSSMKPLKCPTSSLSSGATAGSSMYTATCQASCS
GLP-1R inv ag – inverse agonists of human GLP-1 receptor | P43220 | HEK293 GLP-1R CRE-luciferase, luminescence, 24 h; GLP-1R form is constitutively active | Potency, µM (highest dose often 38.3 µM), for the others: at the top dose activity change, negative = inhibition, hits mostly inhibitors | actives 1.6% (n = 410,000); note: potency is the fitted concentration of half-maximal effect; % is set by controls: 0 for no effect and ±100 for the full control effect; nearly all actives have a fitted effect of over 55% in size
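GLP-1R inverse agonism mode: basal reporter luminescence in engineered HEK293 cells measured after one day of compound exposure at 37 deg C, with a 12 min room-temperature detection step.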
MmCpn inh – M. maripaludis TRiC chaperonin inhibition; purified Mm-Cpn ATPase, ADP Transcreener TR-FRET; AID 504842; actives 0.031% (n = 330,000); Potency, µM (top dose mostly 76.9 µM), for the others: at the highest dose activity, negative = inhibition, hits mostly inhibitors; note: potency is the fitted concentration of half-maximal effect; % is set by controls: 0 for no effect and ±100 for the full control effect; nearly all actives have a fitted effect of over 80% in size
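Inhibition of chaperonin ATP hydrolysis is measured as reduced ADP production, detected by competitive TR-FRET in which signal falls with ADP. Final enzyme 25 nM and ATP 10 uM, reacted 30 min at 37°C.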
CCT chaperon mod – changes cytosolic chaperonin activity | actives 0.3% (n = 360,000) | AID 651819 | purified chaperonin ATPase assay, HTRF ADP detection, 30 min | activity change, % (no concentration beside the values), hits read low; in the data active = activity change below about -30%; note: % is set by controls: 0 for no effect and ±100 for the full control effect
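Nucleotide hydrolysis assay: TRiC at 20–40 nM final (set by batch activity) with 10 uM ATP, 30 min at 37 °C, in presence of 76 uM compound. Detection by competitive ADP HTRF, 30 min ambient.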
An asterisk follows results filed as active; i = inactive; ? = inconclusive; / = no result shown; [ ] = another dose, or the depositor's remark. Unless noted, calls come from the whole dose curve; as a rule, active = well fitted curve in the direction sought with a large enough effect; inconclusive = small, poorly fitted or top-dose-only effect, or another doubt; inactive = no such curve, though single readings can be large; an effect the other way counts as inactive or inconclusive.

SMILES | uPA generation | GLP1R cytotox | GLP-1R agonist | GLP-1R inv ag | MmCpn inh | CCT chaperon mod
O=C(Cc1ccccc1)N/N=C/c1ccc2cccc(O)c2n1 | 5.9% | 5.62µM* | 6.4% | ? | 2.5% | -0.8
CCOc1cc(-c2nc(-c3ccccc3)c(-c3cc([N+](=O)[O-])ccc3C)[nH]2)ccc1O | -9.9% | -30.1% | -4.2% | -29.1% | / | 0.6
CCN(CC)c1ccc(C(=C2C=CC(=[N+](CC)CC)C=C2)c2ccccc2)cc1 | -7.9% | 5.01µM* | -5.4% | ? | / | 0.7
COc1ccc(S(=O)(=O)N(CCC(=O)O)Cc2ccccc2)cc1 | 5.8% | 0.8% | 0.6% | 1.9% | 2.4% | -49.6*
CCOC(=O)C1CCN(C(=O)c2ccc3c(c2)N=C(CC)c2cc(C)ccc2S3)CC1 | / | 4.3% | -1.2% | ? | / | /
COc1ccc(/C=C2\SC(=N)N(c3nccs3)C2=O)cc1OC | -11.2% | -28.6% | 32.6% | 10µM* | 2.9% | 0.4
CCCN(CCC)C(=O)Cn1c(=O)n(-c2ccc(CC)cc2)c(=O)c2c3c(sc21)CCC3 | / | -12.1% | -1.2% | -21.4% | / | /
O=C(CSc1ncc(-c2ccccc2)nn1)NCc1ccco1 | -7.1% | -18.9% | 0.2% | 19.6% | -1.2% | -91.5*
COc1c(C)cccc1C(=O)Nc1ccc(Cl)c(-c2nc3cc(C)ccc3o2)c1 | / | 1.3% | / | ? | / | /
COc1ccc(/C=C2\SC(=S)N(CCCC(=O)N3CCCCC3CCO)C2=O)cc1 (stereo not drawn) | -24.6% | ? | 6.4% | 10µM* | -0.8% | -3.2
CCOC(=O)Cn1c(=O)n(-c2ccccc2OC)c2nc(-c3ccc(C(C)C)cc3)nc(C(N)=O)c21 | / | -5.7% | 6.1% | -41.7% | / | /
COc1ccc(C(CCNCc2ccc(N(C)C)cc2)c2ccccc2OC)cc1 (stereo not drawn) | -5.3% | ? | 14.7% | 10µM* | -0.7% | -3.1
CCOc1ccc(NC(=O)CSc2nnc3scc(-c4ccccc4)n23)cc1 | / | -1.7% | / | -2.0% | / | /
Cc1ccc(NS(=O)(=O)c2ccccc2)c([N+](=O)[O-])c1 | 2.7% | 0.0% | 0.8% | 2.8% | / | -1.9
COc1ccc(/C=N/Nc2cc(C)nc(-n3nc(C)cc3C)n2)cc1 | -6.9% | 0.794µM* | 5.6% | ? | 0.1% | -2.2
COc1ccc(CC(N)c2csc(Nc3cc(Oc4ccccc4)ncn3)n2)cc1 (stereo not drawn) | / | 0.5% | 0.8% | -23.3% | / | -35.8*
Cc1cccc(NC(=O)CN2C(=O)CC(c3ccccc3)Sc3ccccc32)c1 (stereo not drawn) | / | 4.9% | -8.6% | 3.6% | / | /
CCN(CC)C(=O)c1[nH]cnc1C(=O)N[C@@H](CCCCNC(=O)OC(C)(C)C)C(=O)OC(C)(C)C | 22.6% | 13.2% | 7.5% | 4.0% | / | -30.8*
OCCN1CCN(c2nc(-c3ccccc3)c3cc(Cl)ccc3n2)CC1 | -7.4% | 117.3% | -19.8% | 3.55µM* | 1.3% | 1.3
Cc1c(Cl)cccc1Nc1nc(NCCO)c2ccccc2n1 | -6.0% | ? | 10.0% | 2.51µM* | 1.5% | 0.7
CC(OC(=O)c1oc2ccccc2c1COc1ccccc1)C(=O)NC(N)=O (stereo not drawn) | -4.3% | -0.2% | 22.0% | -20.8% | -1.8% | -9.2
O=C(Nc1ccc2ccccc2c1)c1onc2c1CCCC2 | -5.5% | -4.5% | -0.7% | 8.91µM* | 1.7% | 0.9
Cc1ccc(O)c(N)c1 | 2.82µM* | -18.5% | 7.5% | 1.0% | -9.5% | -1.3
CCN(CC)CCNC(=O)Nc1ccc2c(c1)N(Cc1ccccc1)C(=O)c1ccccc1S2 | / | -20.2% | / | ? | / | /
CCOC(=O)c1cnc(NCc2ccccc2OC)c2ccccc12 | / | 0.4% | / | ? | / | /
SMILES | uPA generation | GLP1R cytotox | GLP-1R agonist | GLP-1R inv ag | MmCpn inh | CCT chaperon mod
COc1cc(OC)c(NC(=O)N2CCCn3nc(C)cc32)cc1Cl | / | 2.0% | / | 22.5% | / | /
CN1CCN(C(=O)CCCN2C(=O)/C(=C/c3cccc(Br)c3)SC2=S)CC1 | -11.1% | ? | -5.7% | 10µM* | 0.3% | 1.2
O=C(Nc1ccc(Nc2ccncc2)cc1)c1ccc([N+](=O)[O-])cc1 | -11.7% | ? | -0.8% | 10µM* | -0.7% | -2.6
CCN(CC)CCNC(=O)c1ccc(NC(=O)c2ccc(Cl)c(S(=O)(=O)N3CCCCCC3)c2)cc1 | -6.9% | ? | ? | 3.98µM* | -1.3% | -0.4
CN(CC(=O)Nc1ccc(F)cc1)C(=O)COc1ccc(C(=O)c2ccccc2)cc1 | 8.4% | -24.2% | 0.3% | 10µM* | -2.0% | -1.6
C[C@]12C=CC(=O)C=C1[C@@H](F)C[C@@H]1[C@@H]2[C@@H](O)C[C@@]2(C)[C@H]1CC[C@]2(O)C(=O)CO | / | / | -6.1% | / | / | /
CSc1ccc(/C=N/n2c(C3CCCCC3)n[nH]c2=S)cc1 | -0.9% | 0.1% | 20.1% | ? | 0.6% | -1.1
N#Cc1ccc(S(=O)(=O)N2CCC(Oc3cccc(C(F)(F)F)c3)CC2)cc1 | / | 7.4% | / | 2.7% | / | /
O=C(NC12CC3CC(CC(C3)C1)C2)c1ccccc1O | 0.6% | -16.5% | 2.7% | 5.62µM* | 1.0% | -1.0
CC(C)Oc1ccccc1C1Nc2ccccc2C(=O)N1c1ccc2c(c1)OCCO2 (stereo not drawn) | -9.5% | 23.3% | -9.3% | 10µM* | -2.0% | -0.2
C=CCNC(=O)c1c(CSc2ccc(Cl)cc2)noc1C(=O)NCCC | 1.0% | -4.6% | 15.1% | ? | / | -0.5
O=C(/C=C/c1ccccc1)NC(NC(=S)Nc1ccc(Cl)cc1Cl)C(Cl)(Cl)Cl (stereo not drawn) | -8.6% | ? | -10.3% | ? | 0.8% | -0.6
CCCCN(C)CCNC(=O)c1ccc2c(=O)n(CCc3ccccc3)c(=O)[nH]c2c1 | / | -19.1% | -0.6% | -0.9% | / | /
O=C(O)[C@@H]1[C@@H]2C[C@H]3c4[nH]c5ccccc5c4CCN3C[C@@H]2CC[C@@H]1O | / | / | -3.1%[19.8 µM] | / | / | /
O=C(c1ccc(Br)cc1)C(CN1CCOCC1)c1ccccc1 (stereo not drawn) | -14.7% | ? | -5.8% | ? | 0.4% | -4.2
CC(C)CC(NC(=O)CNC(=O)C(Cc1ccc(O)cc1)NC(=O)C(CO)NC(=O)C(Cc1c[nH]c2ccccc12)NC(=O)C(Cc1cnc[nH]1)NC(=O)C1CCC(=O)N1)C(=O)NC(CCCN=C(N)N)C(=O)N1CCCC1C(=O)NCC(N)=O (stereo not drawn) | / | / | -2.6% | / | / | /
O=C(Cn1ncc(Cl)c(Cl)c1=O)NC1CCS(=O)(=O)C1 (stereo not drawn) | -20.1% | 0.9% | -2.2% | 57.4% | -5.5% | 1.6
O=C(CC(C(=O)c1ccccc1)c1ccccc1)c1ccccc1 (stereo not drawn) | -2.9% | 8.5% | 1.7% | 10µM* | / | 1.1
Cc1ccc(OCc2nnc(SCC(=O)C(C)(C)C)n2Cc2ccco2)cc1 | -4.8% | 13.8% | 12.8% | 2µM* | -1.1% | -1.9
CCc1ccc(NC(=O)C(CC)n2c(=O)c(-c3ccccc3NC(C)=O)nc3ccccc32)cc1 (stereo not drawn) | / | -23.0% | / | 11.2µM* | / | /
CN(C)[C@H]1C(=O)C(C(=O)NCN2CCCC2)=C(O)[C@]2(O)C(=O)C3=C(O)c4c(O)cccc4[C@@](C)(O)[C@H]3C[C@@H]12 | / | / | -2.5%[19.8 µM] | / | / | /
